# Activity calls are given as the source filed them. The call rests on the fitted dose curve; in most records, active means well fitted activation curve with a large enough effect in the repeat runs; inconclusive means weak or mixed curves; inactive means flat fitted curve, though single readings scatter.
# Assay: Caspase-3/7 induction in CHO-K1 cells by small molecules, qHTS assay (AID 1346980); further: nearly all actives have a fitted effect of over 15% in size
# Conditions: CHO-K1 caspase-3/7 induction, Caspase-Glo luminescence, 17 h; series mostly up to 92.4 µM; caspase-3/7 activation: at the top concentration
# From the text: National Center for Advancing Translational Sciences [NCATS]
# NIH Chemical Genomics Center [NCGC]
# U.S. Environmental Protection Agency [EPA]
# National Institutes of Environmental Health Sciences [NIEHS]
# National Toxicology Program [NTP]
# Apoptosis is a process of programmed cell death and plays a central role in the development of multicellular organisms. It is a highly regulated process and induces cell death by activating caspases, which are the members of cysteine aspartic acid-specific protease (caspase) family. Caspases involved in apoptosis are classified by their mechanism of action as initiator caspases (caspase-2, -8, -9 and -10) and executioner caspases (caspase-3, -6, and -7). Inhibition of apoptosis results in number of cancers, autoimmune diseases, inflammatory diseases and viral infection. To identify small molecule compounds that induce apoptosis, a homogeneous, luminescent Caspase-Glo 3/7 assay was used. Wild type CHO-K1 cells were used to screen Tox21 libraries for identifying caspase-3/7 activity inducers.
# CHO-K1 cells were dispensed at 1,500 per well in 5uL of culture medium into white solid bottom 1536-well plates (Corning Life Sciences, Corning, NY) using a Multidrop Combi (Thermo Scientific, Waltham, MA) dispenser. The assay plates were incubated at 37 C and 5% CO2 for 5hr, and then 23nL of compounds dissolved in DMSO and positive control were transferred using a Pintool station (Wako, San Diego, CA). The assay plates were incubated at 37C and 5% CO2 for 17hr. For caspase-3/7 activity read, 4uL of Caspase-Glo 3/7 reagent (Promega Corporation, Madison, WI) was added to each well of the assay plates using Flying Reagent Dispenser (FRD, Aurora Discovery, San Diego, CA) and incubated the assay plates at room temperature for 30min. The luminescence signal was quantified using a ViewLux plate reader (Perkin Elmer, Shelton, CT).
# On the % scale 0 is the no-effect control and ±100 the full control effect.
row,SMILES,caspase-3/7 activation
1,FC(F)(F)c1ccccc1Cl,-1.3% (inactive)
2,CCOC(C)=O,0.0118% (inactive)
3,Oc1cccc(O)c1O,-0.566% (inactive)
4,CC(CCC(=O)O)C(=O)O (stereo not given),0.336% (inactive)
5,O=C1c2ccccc2C(=O)C1c1nc2ccccc2c(Br)c1O,-1.82% (inactive)
6,CCCCOc1ccc(OCCCN2CCOCC2)cc1,0.112% [at 42.5 µM] (inactive)
7,O=C1NC(=O)c2cc([N+](=O)[O-])ccc21,0.06% (inactive)
8,CC(C)(O)c1ccc(CNC(=O)c2cccnc2Oc2ccc3nonc3c2)cc1,-0.992% (inactive)
9,C=C(C)[C@@H]1CCC2=CCC[C@@H](C)[C@]2(C)C1,-0.281% (inactive)
10,Brc1cc(Br)c(Oc2cc(Br)c(Br)cc2Br)cc1Br,-0.613% [at 42.5 µM] (inactive)
11,COC(=O)[C@H]1[C@H]2C[C@@H]3c4[nH]c5cc(OC)ccc5c4CCN3C[C@H]2C[C@@H](OC(=O)/C=C/c2ccc(O)c(OC)c2)[C@@H]1OC,-1.76% [at 42.5 µM] (inactive)
12,CC(CN(C)C)C(C)(O)Cc1ccc(Cl)cc1 (stereo not given),-0.603% [at 42.5 µM] (inactive)
13,O=[N+]([O-])c1ccc(Nc2ccc(Nc3ccccc3)c(S(=O)(=O)O)c2)c([N+](=O)[O-])c1,0.516% (inactive)
14,CCOc1ccc(Cc2nccc3cc(OCC)c(OCC)cc23)cc1OCC,-2.87% [at 42.5 µM] (inactive)
15,CNC(=O)c1cnn(-c2nc(N)c3ncn([C@@H]4O[C@H](CO)[C@@H](O)[C@H]4O)c3n2)c1,1.24% [at 42.5 µM] (inactive)
16,CCCC(=O)C(=O)O,0.287% (inactive)
17,CCC(C)COC(=O)CC(C)C (stereo not given),0.0718% (inactive)
18,c1cc(N(CC2CO2)CC2CO2)ccc1Cc1ccc(N(CC2CO2)CC2CO2)cc1 (stereo not given),4.12% (inactive)
19,O=c1[nH]c2ccc(Cl)cc2o1,0.338% (inactive)
20,COc1cc(Nc2c(C#N)cnc3cc(OCCCN4CCN(C)CC4)c(OC)cc23)c(Cl)cc1Cl,10.8% [at 42.5 µM] (inactive)

row,SMILES,caspase-3/7 activation
1,Cc1ccc(CO)cc1,0.489% (inactive)
2,Clc1cc(Cl)nc(Cl)n1,-1.24% (inactive)
3,C[C@]1(Cn2ccnn2)[C@H](C(=O)O)N2C(=O)C[C@H]2S1(=O)=O,-0.126% [at 42.5 µM] (inactive)
4,Cc1[nH]cnc1CN1CCc2c(c3ccccc3n2C)C1=O,-1.01% [at 42.5 µM] (inactive)
5,O=C(/C=C/c1ccccc1)OCCc1ccccc1,-1.29% (inactive)
6,CS(=O)(=O)c1ccc(-c2cn3ccccc3n2)cc1,-5.39% [at 42.5 µM] (inactive)
7,CCCCCCNC(=O)n1cc(F)c(=O)[nH]c1=O,0.619% [at 42.5 µM] (inactive)
8,CC(C)(c1ccccc1)c1ccccc1,0.427% (inactive)
9,Cc1c(C)c2c(c(C)c1OC(=O)CCC(=O)OCCO)CC[C@@](C)(CCC[C@H](C)CCC[C@H](C)CCCC(C)C)O2,-0.748% [at 42.5 µM] (inactive)
10,O=C(Cn1ccnc1[N+](=O)[O-])NCCO,-0.59% [at 42.5 µM] (inactive)
11,CCC=CC#N,-1.88% (inactive)
12,CC[C@]1(O)C[C@H]2CN(CCc3c([nH]c4ccccc34)[C@@](C(=O)OC)(c3cc4c(cc3OC)N(C=O)[C@H]3[C@@](O)(C(=O)OC)[C@H](OC(C)=O)[C@]5(CC)C=CCN6CC[C@]43[C@@H]65)C2)C1,-0.751% [at 42.5 µM] (inactive)
13,OC1(c2ccccc2)CCNCC1,1.51% [at 42.5 µM] (inactive)
14,CCCCCCC(C)(C)C(=O)O,2.15% (inactive)
15,Nc1cccc2c1CN(C1CCC(=O)NC1=O)C2=O (stereo not given),0.0807% [at 42.5 µM] (inactive)
16,CCCC(C(=O)OCCN(CC)CC)(c1ccccc1)c1ccccc1,0.673% [at 42.5 µM] (inactive)
17,N#CCc1ccc(Cl)cc1Cl,-0.0699% (inactive)
18,COc1ncnc(NS(=O)(=O)c2ccc(N)cc2)c1OC,-0.708% [at 42.5 µM] (inactive)
19,O=C(O)C[C@H](NC(=O)OCc1ccccc1)C(=O)O,1.4% (inactive)
20,O=C(O)CCc1nc(-c2ccccc2)c(-c2ccccc2)o1,-1.56% [at 42.5 µM] (inactive)

# Reference: PubChem BioAssay (Tox21)
